Where “and” joins values, the source holds several entries; their conditions need not be identical. Equal values may be shown once. Records with an inconclusive call do not appear. Values without a mark were called inactive. Calls of active or inactive are those of the source. Calls come from the whole dose curve; as a rule, active = well fitted curve in the direction sought with a large enough effect; inconclusive = small, poorly fitted or top-dose-only effect, or another doubt; inactive = no such curve, though single readings can be large or run the other way.
Test: qHTS Assay for Identifying Gametocytocidal Compounds (AID 743244);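 for max response: actives lower the fluorescent signal which means gametocytes are killed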
Conditions: P. falciparum 3D7 stage III-V gametocytes, alamarBlue, 72 h; max response: stronger effect = lower value
Excerpt: Malaria cases and deaths have dropped 50% in 29 countries since 2000 due to the combined effects of long-lasting insecticidal bednets, indoor residual spraying, and artemisinin-based combination therapies (ACTs). This success has raised hopes for malaria eradication and consequently stimulated interest in developing new reagents that block gametocyte transmission such as novel and safe gametocytocidal drugs. However, previous drug development efforts have focused primarily on the asexual parasites that cause symptoms, but not malaria transmission. Consequently, patients can remain infectious for weeks after the clearance of asexual parasites and clinical symptoms. To be transmitted from person to person via a mosquito, the parasites must switch from asexual to sexual development and produce male and female gametocytes. Malaria gametocytes consist of five stages (I, II, III, IV and V). The late stage gametocytes (III, IV and V) are difficult to be cultured in vitro and the long lifespan of mature gametocytes allows them being transmitted from host to mosquitoes unless they are completely eliminated by gametocytocidal agents. To identify gametocytocidal compounds which are capable of killing late stage P. falciparum gametocytes, a high throughput gametocyte viability assay was employed. This assay uses oxidoreduction indicator, alamarBlue, as a general measure of metabolic activity of gametocytes. Within live cells, the nonfluorescent resazurin is reduced to resorufin, a bright red fluorescence dye. Fluorescence decreases upon treatment of gametocytocidal compounds. P. falciparum gametocyte (3D7 strain) was used in this study.
The 1536-well gametocycidal viability assay was based on the previous method of Tanaka et al. Stage III-V gametocytes were tested against three compound libraries, including 4265 compounds from NCGC pharmaceutical collection, 400 from Malaria Box library, and 550 from an internal collection of kinase inhibitors. Briefly, 2.5 ul/well incomplete medium was dispensed into each well of 1,536-well plates using the Multidrop Combi followed by 23 nl compound transferring using the NX-TR Pintool (WAKO Scientific Solutions, San Diego, CA). Then, 2.5 ul/well of gametocytes was dispensed with a seeding density of 20,000 cells/well using the Multidrop Combi. The assay plates were incubated for 72 h at 37C with 5% CO2. After addition of 5 ul/well of 2X AlamarBlue dye (Life Technologies, cat. no. DAL1100), the plates were incubated for 24 h at 37C with 5% CO2 and then were read in a fluorescence detection mode (Ex = 525 nm, Em = 598 nm) on a ViewLux plate reader (PerkinElmer).
`CCCC(C)C1(CC)C(=O)NC(=O)NC1=O` (stereo not given) gave a max response of -3.05%.
In the case of `[O]=[Cd]`, the max response is reported as 2.29%.
In the case of `OC[C@@H](O)[C@H]1O[C@@H]2O[C@H](C(Cl)(Cl)Cl)O[C@@H]2[C@H]1O`, the max response is reported as 13.7%.
Work on `c1ccc(C2(N3CCCC3)CCCCC2)cc1` yielded a max response of -1.69%.
Work on `CP(=O)(O)C1=CCNCC1` yielded a max response of 6.19%.
With `O=S(=O)(O)c1cc(O)ccc1O` the max response was 6.77%.
For `C[C@@H]([C@H](O)c1ccccc1)N(C)C`, the max response was 8.71%.
With `NNC(=O)c1ccc(O)cc1` the max response was 7.91%.
Work on `CC(Cc1ccc(OCC(=O)O)cc1)NCC(O)c1cccc(Cl)c1` (stereo not given) yielded a max response of 16.8%.
In the case of `COc1ccc2[nH]cc(CCN)c2c1`, the max response is reported as 15.8%.
Work on `Cc1sc2ccccc2c1CC1=NCCN1` yielded a max response of 25.3%.
Compound `NCCCP(=O)(O)O` has a max response of -9.88%.
Compound `COc1ccc2c(c1)c(CCN1CCOCC1)c(C)n2C(=O)c1cccc(Cl)c1Cl` has a max response of 23.8%.
Compound `O=CC=O` has a max response of 1.75%.
In the case of `[S]=[Sb](=[S])[S][Sb](=[S])=[S]`, the max response is reported as 3.55%.
Compound `CCCCCCCCCC(=O)O[C@H]1CC[C@H]2[C@@H]3CCC4=CC(=O)CC[C@]4(C)[C@H]3CC[C@]12C` has a max response of 4.27%.
`C=CC[C@]1(O)CC[C@H]2[C@@H]3CCC4=CCCC[C@@H]4[C@H]3CC[C@@]21C` gave a max response of 15.3%.
With `Oc1cc(Cl)c(Cl)cc1Cl` the max response was 4.45%.
Compound `O=[N+]([O-])c1ccc(F)c([N+](=O)[O-])c1` has a max response of 6.65%.
`CCOC(=O)c1ncn2c1[C@@H]1CCCN1C(=O)c1cc(OC)ccc1-2` gave a max response of -1.18%.
In the case of `C[N+]1([O-])[C@@H]2CC[C@H]1CC(OC(=O)C(CO)c1ccccc1)C2` (stereo not given in full), the max response is reported as 6.16% and -9.54%.
In the case of `CNC(C)C(O)c1ccc(O)cc1` (stereo not given), the max response is reported as -4.84% and 8.32%.
Compound `CC(=O)O[C@H]1C[C@H](O[C@H]2[C@@H](O)C[C@H](O[C@H]3[C@@H](O)C[C@H](O[C@H]4CC[C@@]5(C)[C@H](CC[C@@H]6[C@@H]5C[C@@H](O)[C@]5(C)[C@@H](C7=CC(=O)OC7)CC[C@]65O)C4)O[C@@H]3C)O[C@@H]2C)O[C@H](C)[C@H]1O[C@@H]1O[C@H](CO)[C@@H](O)[C@H](O)[C@H]1O` has a max response of -19.5%.
In the case of `N[C@@]1(C(=O)O)CC[C@@H](C(=O)O)C1`, the max response is reported as 13.5%.
Compound `CCC(=O)O[C@]1(c2ccccc2)CCN(C)C[C@H]1C` has a max response of -3.07%.
With `C[C@]12CC[C@H](OS(=O)(=O)O)CC1=CC[C@@H]1[C@@H]2CC[C@]2(C)C(=O)CC[C@@H]12` the max response was 33.6%.
For `CCNC1(c2cccs2)CCCCC1=O` (stereo not given), the max response was -0.213%.
With `O=P(O)(O)C(Cl)(Cl)P(=O)(O)O` the max response was -3.79% and -4.92%.
Compound `CCC1(c2ccccc2)C(=O)NC(=O)NC1=O` has a max response of 6%.
In the case of `C[N+](C)(C)CC#CCOC(=O)Nc1cccc(Cl)c1`, the max response is reported as 12.7%.
`NCCc1ccc(S(=O)(=O)F)cc1` showed a max response of 22.8%.
Work on `C[C@@H](Cc1ccccc1)N(C)C` yielded a max response of -7.23%.
In the case of `C[C@H](N)CN1CCc2ccc(Br)cc21`, the Potency is reported as 7.43 µM (active).
With `CC(Cc1ccccc1)NC=O` (stereo not given) the max response was -3.98%.
`O=[N+]([O-])c1ccccc1` gave a max response of 18.1%.
In the case of `C[C@H](N)Cc1cccc(C(F)(F)F)c1`, the max response is reported as 11.9%.
`CC(=O)O[C@H]1C[C@H](O[C@H]2[C@@H](O)C[C@H](O[C@H]3[C@@H](O)C[C@H](OC4CC[C@@]5(C)[C@H](CC[C@@H]6[C@@H]5CC[C@]5(C)[C@@H](C7=CC(=O)OC7)CC[C@]65O)C4)O[C@@H]3C)O[C@@H]2C)O[C@H](C)[C@H]1O[C@@H]1O[C@H](CO)[C@@H](O)[C@H](O)[C@H]1O` (stereo not given in full) showed a max response of 9.96%.
Work on `O=[N+]([O-])c1cc(O)c(O)c([N+](=O)[O-])c1` yielded a max response of -6.67%.
`O=c1[nH]c(=O)n(Cl)c(=O)n1Cl` showed a max response of 6.71%.
Compound `NC(=O)CI` has a max response of 8.04%.

Source: PubChem BioAssay (NCATS)
% is set by controls: 0 for no effect and ±100 for the full control effect; potency is the fitted concentration of half-maximal effect.
